Compound activity: PubChem BioAssay, The Scripps Research Institute Molecular Screening Center
FBW7 act – human FBW7 E3 ligase activation, primary screen; AlphaScreen FBW7–phospho-cyclin E peptide binding, activator screen; 0.13% of 650,000 active; normalized activity (activation), % at 26.1 µM; in the data active means normalized activity above about 1.9%;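 further: purified mutant Fbw7 with reduced substrate affinity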
GPR151 ag – activates the human receptor GPR151. activation, % at 11.2 µM. 1% of 650,000 active. Q8TDV0. PathHunter beta-arrestin GPR151 cells, luminescence; in the data active means activation above about 4.9%
TEAD-YAP inh – TEAD-YAP interaction inhibition; 1.4% of 640,000 active; AID 1259422; HEK-TIYL cells, TEAD-Gal4/YAP UAS-luciferase luminescence; inhibition, % at 9.12 µM; in the data active means inhibition above about 32%
MITF inh – human MITF inhibition, primary screen | AlphaScreen MITF homodimerization, bead proximity signal | inhibition, % at 2.6 µM | 0.91% of 650,000 active | AID 1259374; in the data active means inhibition above about 50%
GPR151 conf act – confirmation of human GPR151 activators; shares compounds with GPR151 ag; GPR151 PathHunter beta-arrestin cells, luminescence, 90 min; % of EA-reagent control over plate median; activation, % at 11.2 µM; 6,700 tested, under 10 active; AID 1508609;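 active means mean percent activation across replicates above the confirmation screen cutoff of 4.91%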
GPR119 counter – activates human GPR119 in a GPR151 counter-screen; shares compounds with GPR151 ag; GPR119 PathHunter beta-arrestin cells, luminescence, 90 min; 0 = compound-well median, 100 = enzyme-acceptor control; activation, % at 11.2 µM; 0.3% of 6,700 active;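 active means mean percent activation in the counterscreen above 29.09%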;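 further: counterscreen on off-target GPR119 to flag nonselective hits from the GPR151 activator screen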
Target sequence (Q8TDV5 whole entry, looked up): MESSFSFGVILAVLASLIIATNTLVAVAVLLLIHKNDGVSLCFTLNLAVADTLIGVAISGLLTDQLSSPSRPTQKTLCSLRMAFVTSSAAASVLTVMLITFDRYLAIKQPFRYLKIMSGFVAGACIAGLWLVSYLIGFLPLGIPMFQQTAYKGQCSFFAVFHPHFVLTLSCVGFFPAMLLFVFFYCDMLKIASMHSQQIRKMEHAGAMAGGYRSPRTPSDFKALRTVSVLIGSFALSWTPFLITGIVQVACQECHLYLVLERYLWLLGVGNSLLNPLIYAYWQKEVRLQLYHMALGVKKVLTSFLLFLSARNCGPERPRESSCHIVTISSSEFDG
Of the large screens only hits and unclear results are named; the others gave an inactive call (follow-up assays come after a bar, where shown); ! = not active in a repeat. In the library only some 3.5% were active in any assay of this set; here they are far more common.

COc1cc([N+](=O)[O-])ccc1NC(=O)Nc1ccc(Cl)cc1F	GPR151 ag 6.2 | GPR151 conf act inactive | GPR119 counter inactive
CCN1CCCC1CNC(=O)c1c(O)c2c([nH]c1=O)CCCC2 (stereo not drawn)	GPR151 ag 6.8 | GPR151 conf act inactive | GPR119 counter inactive
O=C(Nc1ccc2c(c1)OCO2)c1csc(N2CCN(Cc3ccc4c(c3)OCO4)CC2)n1	GPR151 ag 6.4 | GPR151 conf act inactive | GPR119 counter inactive
CC1=C(C(=O)N2CCN(Cc3ccc4c(c3)OCO4)CC2)C2(CCC(C)CC2)OC1=O (stereo not drawn)	GPR151 ag 6.5 | GPR151 conf act inactive | GPR119 counter inactive
O=C1CC(N2CCN(C3CCCCC3)CC2)C(=O)N1c1ccc(Cl)cc1 (stereo not drawn)	GPR151 ag 6.8 | GPR151 conf act inactive | GPR119 counter inactive
CC(=O)c1cccc(NC(=O)CSc2ccc(-c3ccccn3)nn2)c1	none
COc1ccc(S(=O)(=O)N(CC(=O)NCc2cccnc2)C2CCCCC2)cc1OC	GPR151 ag 5.2 | GPR151 conf act inactive | GPR119 counter inactive
O=c1c2c3c(sc2[nH]c(=S)n1-c1ccccc1)CN(Cc1ccccc1)CC3	GPR151 ag 5.3 | GPR151 conf act inactive | GPR119 counter inactive
COc1ccc(CNC(=O)CSc2nnc3sc4ccccc4n23)cc1C(=O)O	GPR151 ag 5.5 | GPR151 conf act inactive | GPR119 counter inactive
COc1ccc(CCN2C(=O)CC(C(=O)Nc3ccccc3)SC2=Nc2cccc(C(F)(F)F)c2)cc1OC (stereo not drawn)	none
O=C(/C=C/c1cccs1)NCc1nc2ccccc2[nH]1	none
COCC(=O)Nc1ccc(OC)c(N2CCCC2=O)c1	none
CC1(C)CC(=O)C2=C(C1)OC1=C(C(=O)CC(C)(C)C1)C2C=C(Cl)Cl	GPR151 ag 6.6 | GPR151 conf act inactive | GPR119 counter inactive
Cc1cc(C)c2[nH]c(C)c(CN3CCCCC3)c(=O)c2c1	none
CC(C)(C)c1ccc(NC(=O)COC(=O)c2ccc([N+](=O)[O-])s2)cc1	GPR151 ag 6.1 | GPR151 conf act inactive | GPR119 counter inactive
COc1ccccc1Oc1ccc(N2C(=O)c3cccc([N+](=O)[O-])c3C2=O)cc1	GPR151 ag 8.4 | GPR151 conf act inactive | GPR119 counter inactive
COc1ccccc1-n1c(CNC(=O)c2ccc(S(=O)(=O)N3CCCCC3)cc2)nnc1SCC(=O)Nc1nccs1	GPR151 ag 5.4 | GPR151 conf act inactive | GPR119 counter inactive
COCCNCc1c(C(=O)O)c(C)n(Cc2ccc(C)cc2)c1C	none
CC(=O)NN1C(=O)/C(=C/c2cccc(O)c2)SC1=S	GPR151 ag 6.3 | GPR151 conf act inactive | GPR119 counter inactive
CCN(CC)CCCNC(=O)c1nn2c(C(F)(F)F)cc(-c3cccs3)nc2c1Br	none
CC(=O)CC(C)C(=O)N1CCCC(c2nc(C)ncc2-c2cccc(C)c2)C1 (stereo not drawn)	GPR151 ag 6.4 | GPR151 conf act inactive | GPR119 counter inactive
O=C(Nc1c2c(nn1-c1ccc(F)cc1)CS(=O)(=O)C2)C1(c2ccc(Cl)cc2)CCCC1	GPR151 ag 5.1 | GPR151 conf act inactive | GPR119 counter inactive
Brc1cc2c(cc1Br)OCCOCCOCCOCCO2	none
Nc1ccn([C@@H]2O[C@H](CO)[C@@H](O)C2O)c(=O)n1 (stereo partly drawn)	none
COc1ccc(C(=O)N2CCNC(=O)C2CC(=O)Nc2ccc(C)c(C)c2)cc1 (stereo not drawn)	GPR151 ag 5.6 | GPR151 conf act inactive | GPR119 counter inactive
CC1=C(C(=O)N2CCN(C(=O)c3ccco3)CC2)C2(CCC(C)CC2)OC1=O (stereo not drawn)	none
O=C(/C=C/c1ccc2c(c1)OCCO2)c1ccccc1	none
CCC(Nc1ncnc2ccccc12)C(=O)O (stereo not drawn)	none
O=C(COc1ccc(Cl)cc1Cl)Nc1cccc(NC(=O)c2ccco2)c1	GPR151 ag 11 | GPR151 conf act inactive | GPR119 counter inactive
CC1CCCCN1C(=O)c1cc(-c2ccc(F)cc2)no1 (stereo not drawn)	none
O=C1NC(c2ccccc2)=NC1(NS(=O)(=O)c1ccc(Cl)cc1)C(F)(F)F (stereo not drawn)	GPR151 ag 6.9 | GPR151 conf act inactive | GPR119 counter inactive
CC(=O)C1C2=C(CC(C)(C)CC2=O)OC2=C1C(=O)CC(C)(C)C2	GPR151 ag 6.7 | GPR151 conf act inactive | GPR119 counter inactive
CCC(C)NC(=O)CCc1c(C)nc2cc(-c3cccc(F)c3)nn2c1C (stereo not drawn)	none
O=C1CCC(CCC(=O)N2Cc3ccccc3OC(c3ccccc3)C2)=NN1 (stereo not drawn)	GPR151 ag 9.9 | GPR151 conf act inactive | GPR119 counter inactive
O=C(NCc1ccc(Cl)cc1Cl)c1ccccn1	GPR151 ag 7.8 | GPR151 conf act inactive | GPR119 counter inactive
Cc1cccc(C(=O)NNC(=O)C2CCCO2)c1 (stereo not drawn)	GPR151 ag 7.3 | GPR151 conf act inactive | GPR119 counter inactive
Cc1cccc(-n2c(SCC(=O)NC(C)(C)C)nnc2-c2ccoc2C)c1	none
CCOc1cc(/C=N/NC(=O)c2nnn(-c3nonc3N)c2-c2ccccc2)ccc1O	none
O=C(NCC1CCCN(S(=O)(=O)/C=C/c2ccccc2)C1)c1cc2ccccc2[nH]1 (stereo not drawn)	none
CCCCn1c(N)c(NC)c(=O)[nH]c1=O	none
COc1ccc(-c2ocnc2C(=O)NCCN2CCCCCC2)cc1OC	none
COc1ccc(N2CCN(Cc3cccc(OC)c3OC)CC2)cc1	none
NC(=O)CCC/C=C\C[C@@H]1[C@@H](/C=C/[C@@H](O)CCc2ccccc2)[C@H](O)C[C@@H]1O	GPR151 ag 7.0 (no result: FBW7 act, TEAD-YAP inh) | GPR151 conf act inactive | GPR119 counter inactive
Nc1c(S(N)(=O)=O)cc(S(N)(=O)=O)c(Cl)c1Cl	none
CC1CCCN(S(=O)(=O)c2cccc(-c3cn4cccnc4n3)c2)C1 (stereo not drawn)	GPR151 ag 5.0 | GPR151 conf act inactive | GPR119 counter inactive
CN1CCN(C(=O)c2cc(S(=O)(=O)N3CCCCC3)c[nH]2)CC1	GPR151 ag 5.3 | GPR151 conf act inactive | GPR119 counter inactive
CCOc1cc(/C=N/NC(=O)c2nnn(-c3nonc3N)c2CC)ccc1O	GPR151 ag 6.9 | GPR151 conf act inactive | GPR119 counter inactive
COc1ccc(-c2c(C#N)c(N)nc3sc(C(=O)c4ccccc4)c(N)c23)cc1OC	none
CC(C)CCNC(=O)C1CCC(=O)N1C(C)C (stereo not drawn)	GPR151 ag 5.2 | GPR151 conf act inactive | GPR119 counter inactive
NCC(=O)NCC(=O)OCc1ccccc1	GPR151 ag 7.5 | GPR151 conf act inactive | GPR119 counter inactive
COc1ccc(C2CC(c3ccccc3)=NN2C(=O)CSc2cccc[n+]2[O-])cc1 (stereo not drawn)	GPR151 ag 5.0 | GPR151 conf act inactive | GPR119 counter inactive
COc1cc2c(cc1OC)C(c1ccc(C(=O)O)cc1)NCC2 (stereo not drawn)	none
